Hits are enriched below; roughly 1.3% of the tested compounds scored in any of these assays.
Spn PMK inh: S. pneumoniae PMK inhibition; purified PMK, PK/LDH-coupled NADH absorbance 340 nm; inhibition, % at 10 µM; 65,000 tested, 0.49% active; AID 539;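 active = top-ranked compounds by inhibition in the single 10 µM screen, taking a fixed number of the strongest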;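 note: 0% = full reaction with DMSO carrier and 100% = background rate without enzyme reaction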
Spn DPM-DC inh: blocks S. pneumoniae diphosphomevalonate decarboxylase; purified DPM-DC, PK/LDH coupled NADH fluorescence; calls only at 10 µM; 65,000 tested, 0.49% active;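 active = the 320 compounds with the highest percent inhibition in the single-dose primary screen, excluding strongly autofluorescent ones, cut at about 32% in these data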;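 note: kinetic rate of NADH fluorescence loss reporting ADP formed by the decarboxylase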
NADH enzymes: inhibitors of enzymes used to reach an NAD/NADH endpoint | coupled PK/LDH NADH assays, four targets | IC50, µM (doses to about 10 µM), without a hit: top-dose inhibition | 65,000 tested, 0.02% active | AID 774;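 active = single-dose screening hits from any of four coupled enzyme assays that gave an IC50 when retested across doses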;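 note: the DPM-DC format reads NADH fluorescence rather than 340 nm absorbance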
Spn MK inh: S. pneumoniae mevalonate kinase inhibition; purified MK, PK/LDH-coupled NADH absorbance 340 nm; inhibition, % at 10 µM; 65,000 tested, 0.48% active;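 active = ranked among the strongest by inhibition in the single 10 µM screen, a fixed top-ranked set picked for dose follow-up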
Numbers without * were called inactive; [ ] = dose if it differs, or a comment.

What do the screens show for `COc1ccc(OC)c(S(=O)(=O)N2CCN(c3c(C)cccc3C)CC2)c1`?
Spn PMK inh: 2; Spn DPM-DC inh: inactive; NADH enzymes: 2%; Spn MK inh: 3

How did COc1ccc(-c2coc3c(CN4CCCCC4)c(O)c(CN4CCCCC4)c(O)c3c2=O)cc1 do in these assays?
Spn PMK inh: 26*; Spn DPM-DC inh: inactive; NADH enzymes: 3%; Spn MK inh: 0

What do the screens show for `CCOC(=O)C1=C(O)C(=O)N(c2ccc(S(N)(=O)=O)cc2)C1c1ccc(OC)cc1` (stereo not drawn)?
Spn PMK inh: 35*; Spn DPM-DC inh: inactive; NADH enzymes: 27%; Spn MK inh: 21

Results for CCOC(=O)CC(=O)CSc1nnc2c(n1)[nH]c1ccccc12 ?
Spn PMK inh: 34*; Spn DPM-DC inh: inactive; NADH enzymes: 11%; Spn MK inh: 0

What do the screens show for `Cc1ccc(S(=O)(=O)Nc2nonc2C)cc1`?
Spn PMK inh: 20; Spn DPM-DC inh: inactive; NADH enzymes: 8%; Spn MK inh: 3

How did COC(=O)c1ccccc1NC(=O)c1ccc2c(c1)C(=O)N(Cc1ccco1)C2=O do in these assays?
Spn PMK inh: 11; Spn DPM-DC inh: active; NADH enzymes: 19%; Spn MK inh: 4

What do the screens show for `Clc1c(-c2nnc3n2CCC3)sc2ccccc12`?
Spn PMK inh: 3; Spn DPM-DC inh: active; NADH enzymes: 36%; Spn MK inh: 8

Results for CC(C)(O)P(C)(=O)c1ccccc1 (stereo not drawn) ?
Spn PMK inh: 14; Spn DPM-DC inh: active; NADH enzymes: 23%; Spn MK inh: 7

What do the screens show for `Cc1ccc(NC(=O)N(CCCN2CCOCC2)Cc2cc3cc4c(cc3[nH]c2=O)OCO4)cc1`?
Spn PMK inh: 15; Spn DPM-DC inh: active; NADH enzymes: 21%; Spn MK inh: 15

How did OCCSc1c(F)c(SCCO)c(SCCO)c(F)c1SCCO do in these assays?
Spn PMK inh: 3; Spn DPM-DC inh: inactive; NADH enzymes: 6%; Spn MK inh: 12

How did COc1ccc2c(c1)C(=O)N(c1ccccc1OC)C(=O)C2(C)C do in these assays?
Spn PMK inh: 12; Spn DPM-DC inh: inactive; NADH enzymes: 4%; Spn MK inh: 0

Results for CCN(CC)S(=O)(=O)c1ccc(NC(=O)COc2c(OC)cccc2OC)cc1 ?
Spn PMK inh: 0; Spn DPM-DC inh: inactive; NADH enzymes: 1%; Spn MK inh: 3

How did O=C(COC(=O)c1ccc(S(=O)(=O)N2CCCC2)cc1)NCc1ccccc1 do in these assays?
Spn PMK inh: 15; Spn DPM-DC inh: inactive; NADH enzymes: 10%; Spn MK inh: 11

What do the screens show for `Cc1coc2cc3oc(=O)c4c(c3cc12)CCC4`?
Spn PMK inh: 9; Spn DPM-DC inh: active[may fluoresce]; NADH enzymes: 4%; Spn MK inh: 10

How did CCn1c(SCC(=O)Nc2nc3ccc(OC)cc3s2)nc2c1c(=O)n(C)c(=O)n2C do in these assays?
Spn PMK inh: 12; Spn DPM-DC inh: inactive; NADH enzymes: 5%; Spn MK inh: 2

What do the screens show for `CC1(C)SCC2C(=O)N3C(CSC3(C)C)C(=O)N21` (stereo not drawn)?
Spn PMK inh: 11; Spn DPM-DC inh: inactive; NADH enzymes: 6%; Spn MK inh: 6

What do the screens show for `CC(OC(=O)c1cccs1)C(=O)NCC1CCCO1` (stereo not drawn)?
Spn PMK inh: 25*; Spn DPM-DC inh: inactive; NADH enzymes: 9%; Spn MK inh: 0

What do the screens show for `O=C(Nc1ccccc1F)N(CCCN1CCOCC1)Cc1cc2cc3c(cc2[nH]c1=O)OCCO3`?
Spn PMK inh: 3; Spn DPM-DC inh: inactive; NADH enzymes: 10%; Spn MK inh: 15

Results for Cc1cc(N2CCN(C3CCCC3)CC2)n2nc(C)c(-c3ccccc3)c2n1 ?
Spn PMK inh: 13; Spn DPM-DC inh: active; NADH enzymes: 21%; Spn MK inh: 9

Results for CCOc1ccc(N(CC(=O)NC2CCCC(C)C2C)S(=O)(=O)c2c(C)noc2C)cc1 (stereo not drawn) ?
Spn PMK inh: 9; Spn DPM-DC inh: active; NADH enzymes: 6%; Spn MK inh: 8

Results for c1ccc(Cc2nn3c(-c4ccncc4)nnc3s2)cc1 ?
Spn PMK inh: 0; Spn DPM-DC inh: inactive; NADH enzymes: 2%; Spn MK inh: 3

Results for Cc1cc(-c2ccccc2)nc(N2CCC(C(=O)NC(C)C)CC2)n1 ?
Spn PMK inh: 14; Spn DPM-DC inh: active; NADH enzymes: 30%; Spn MK inh: 0

Results for CCOC(=O)N1CCN(C(=O)c2cn(CC)c3cc(N4CCN(C)CC4)c(F)cc3c2=O)CC1 ?
Spn PMK inh: 18; Spn DPM-DC inh: active; NADH enzymes: 9%; Spn MK inh: 5

How did COc1ccc(-c2cc(C(=O)OCC(=O)N(C)C)c3ccccc3n2)cc1 do in these assays?
Spn PMK inh: 12; Spn DPM-DC inh: active; NADH enzymes: 19%; Spn MK inh: 7

Results for C=C(C)CSc1nnc([C@@H](NC(=O)OC(C)(C)C)C(C)CC)o1 (stereo partly drawn) ?
Spn PMK inh: 10; Spn DPM-DC inh: inactive; NADH enzymes: 6%; Spn MK inh: 9

How did O=C(c1ccco1)N1CCN(C2CCCC2)CC1 do in these assays?
Spn PMK inh: 6; Spn DPM-DC inh: inactive; NADH enzymes: 19%; Spn MK inh: 50*

What do the screens show for `COc1cccc2cc(C(=O)N3CCN(c4ccccc4F)CC3)c(=O)oc12`?
Spn PMK inh: 29*; Spn DPM-DC inh: inactive; NADH enzymes: 10%; Spn MK inh: 0

How did CCOC(=O)N1C(=O)c2cc(OC)ccc2S1(=O)=O do in these assays?
Spn PMK inh: 29*; Spn DPM-DC inh: inactive; NADH enzymes: 19µM*; Spn MK inh: 9

Results for COC(=O)c1cc(Cl)c(NS(=O)(=O)c2ccccc2)cc1OC ?
Spn PMK inh: 11; Spn DPM-DC inh: active; NADH enzymes: 15%; Spn MK inh: 0

What do the screens show for `CC(CN1CCCCC1)OC(=O)c1ccc(Cl)cc1` (stereo not drawn)?
Spn PMK inh: 1; Spn DPM-DC inh: inactive; NADH enzymes: 3%; Spn MK inh: 9

Results for COc1ccc(Br)cc1C1N2CC3(C)CN1CC(C)(C2)C3=O (stereo not drawn) ?
Spn PMK inh: inactive; Spn DPM-DC inh: inactive; NADH enzymes: 2%; Spn MK inh: inactive

How did Cc1cccc(-n2nc3c(c2NC(=O)c2ccc(Br)o2)CSC3)c1 do in these assays?
Spn PMK inh: 0; Spn DPM-DC inh: inactive; NADH enzymes: 2%; Spn MK inh: 7

Results for COc1ccc(-n2c(SCc3nnc(-c4ccccc4)o3)nnc2-c2ccccc2)cc1 ?
Spn PMK inh: 26*; Spn DPM-DC inh: inactive; NADH enzymes: 9%; Spn MK inh: 2

How did Cn1c(SCCOc2cccc(Cl)c2)nnc1-c1ccncc1 do in these assays?
Spn PMK inh: 5; Spn DPM-DC inh: inactive; NADH enzymes: 32%; Spn MK inh: 90*

What do the screens show for `OCC1CCCN(Cc2ccc(-c3ccccc3)cc2)C1` (stereo not drawn)?
Spn PMK inh: 1; Spn DPM-DC inh: inactive; NADH enzymes: 14%; Spn MK inh: 41*

What do the screens show for `COC(=O)Sc1nnc(-c2ccc(Br)cc2)o1`?
Spn PMK inh: 16; Spn DPM-DC inh: active; NADH enzymes: 20µM*; Spn MK inh: 5

How did O=C(c1ccccc1F)N(Cc1ccccc1)C1CCS(=O)(=O)C1 (stereo not drawn) do in these assays?
Spn PMK inh: 14; Spn DPM-DC inh: active; NADH enzymes: 44%; Spn MK inh: 29

Screening data deposited in PubChem by SRMLSC.
